In article PMC9911399, “Two distinct binding modes provide the RNA-binding protein RbFox with extraordinary sequence specificity”:
Changes are numbered by the printed parent chain; changes in the protein carry UniProt numbers. In all, about 16,000 sequences were measured (“ka relative to ugcaugu”: median about 0.096, highest 2% from about 0.35 on). The sample as a whole holds a higher share of the highest values than the screen did.

T1: RBFOX1 RRM RbFoxmut (Fox-RRM*) (Homo sapiens, UniProt Q9NWB1 109-208, R118D;E147R;N151S;E152T)
T1 sequence: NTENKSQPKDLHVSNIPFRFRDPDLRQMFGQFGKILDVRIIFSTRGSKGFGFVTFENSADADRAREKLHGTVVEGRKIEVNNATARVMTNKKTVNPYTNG

B1: UAAGGAG (DNA:RNA)
RNA: GGGAGACCGGAAUUCAGAUUGUCCUAAGGAGUUAAAUCCCGUCGUAGCCACCA
DNA 1: CAATCTGAATTCCGGTCTCCC
DNA 2: TGGTGGCTACGACGGGATT
B2: AGUAGGG (DNA:RNA)
RNA: B1 RNA with U25A, A26G, A27U, G28A, A30G
DNA 1: CAATCTGAATTCCGGTCTCCC
DNA 2: TGGTGGCTACGACGGGATT
B3: CAAGUGG (DNA:RNA)
RNA: B1 RNA with U25C, G29U, A30G
DNA 1: CAATCTGAATTCCGGTCTCCC
DNA 2: TGGTGGCTACGACGGGATT
B4: AUUCAGA (DNA:RNA)
RNA: GGGAGACCGGAAUUCAGAUUGUCCAUUCAGAUUAAAUCCCGUCGUAGCCACCA
DNA 1: CAATCTGAATTCCGGTCTCCC
DNA 2: TGGTGGCTACGACGGGATT
B5: AGUCACU (DNA:RNA)
RNA: B4 RNA with U26G, G30C, A31U
DNA 1: CAATCTGAATTCCGGTCTCCC
DNA 2: TGGTGGCTACGACGGGATT
B6: UACUUUU (DNA:RNA)
RNA: B1 RNA with A27C, G28U, G29U, A30U, G31U
DNA 1: CAATCTGAATTCCGGTCTCCC
DNA 2: TGGTGGCTACGACGGGATT
B7: UCCUCCU (DNA:RNA)
RNA: B1 RNA with A26C, A27C, G28U, G29C, A30C, G31U
DNA 1: CAATCTGAATTCCGGTCTCCC
DNA 2: TGGTGGCTACGACGGGATT
B8: UCUGGCC (DNA:RNA)
RNA: B1 RNA with A26C, A27U, A30C, G31C
DNA 1: CAATCTGAATTCCGGTCTCCC
DNA 2: TGGTGGCTACGACGGGATT
B9: UGGAAUG (DNA:RNA)
RNA: B1 RNA with A26G, A27G, G28A, G29A, A30U
DNA 1: CAATCTGAATTCCGGTCTCCC
DNA 2: TGGTGGCTACGACGGGATT
B10: CUGGAUC (DNA:RNA)
RNA: B4 RNA with A25C, U27G, C28G, G30U, A31C
DNA 1: CAATCTGAATTCCGGTCTCCC
DNA 2: TGGTGGCTACGACGGGATT
B11: UGGAUUG (DNA:RNA)
RNA: B1 RNA with A26G, A27G, G28A, G29U, A30U
DNA 1: CAATCTGAATTCCGGTCTCCC
DNA 2: TGGTGGCTACGACGGGATT
B12: UGGAGUC (DNA:RNA)
RNA: B1 RNA with A26G, A27G, G28A, A30U, G31C
DNA 1: CAATCTGAATTCCGGTCTCCC
DNA 2: TGGTGGCTACGACGGGATT
B13: UGGAGAU (DNA:RNA)
RNA: B1 RNA with A26G, A27G, G28A, G31U
DNA 1: CAATCTGAATTCCGGTCTCCC
DNA 2: TGGTGGCTACGACGGGATT
B14: UGGAAUC (DNA:RNA)
RNA: B4 RNA with A25U, U26G, U27G, C28A, G30U, A31C
DNA 1: CAATCTGAATTCCGGTCTCCC
DNA 2: TGGTGGCTACGACGGGATT
B15: UGGACUC (DNA:RNA)
RNA: B1 RNA with A26G, A27G, G28A, G29C, A30U, G31C
DNA 1: CAATCTGAATTCCGGTCTCCC
DNA 2: TGGTGGCTACGACGGGATT
B16: UCCUGGA (DNA:RNA)
RNA: B4 RNA with A25U, U26C, U27C, C28U, A29G
DNA 1: CAATCTGAATTCCGGTCTCCC
DNA 2: TGGTGGCTACGACGGGATT
B17: UGGGAUC (DNA:RNA)
RNA: B1 RNA with A26G, A27G, G29A, A30U, G31C
DNA 1: CAATCTGAATTCCGGTCTCCC
DNA 2: TGGTGGCTACGACGGGATT
B18: UGGAUCU (DNA:RNA)
RNA: B1 RNA with A26G, A27G, G28A, G29U, A30C, G31U
DNA 1: CAATCTGAATTCCGGTCTCCC
DNA 2: TGGTGGCTACGACGGGATT
B19: UGGAUUC (DNA:RNA)
RNA: B1 RNA with A26G, A27G, G28A, G29U, A30U, G31C
DNA 1: CAATCTGAATTCCGGTCTCCC
DNA 2: TGGTGGCTACGACGGGATT
B20: UGGAGAA (DNA:RNA)
RNA: B1 RNA with A26G, A27G, G28A, G31A
DNA 1: CAATCTGAATTCCGGTCTCCC
DNA 2: TGGTGGCTACGACGGGATT
B21: CCAGUUC (DNA:RNA)
RNA: B1 RNA with U25C, A26C, G29U, A30U, G31C
DNA 1: CAATCTGAATTCCGGTCTCCC
DNA 2: TGGTGGCTACGACGGGATT
B22: UCAGAGG (DNA:RNA)
RNA: B1 RNA with A26C, G29A, A30G
DNA 1: CAATCTGAATTCCGGTCTCCC
DNA 2: TGGTGGCTACGACGGGATT
B23: CCAUUUC (DNA:RNA)
RNA: B1 RNA with U25C, A26C, G28U, G29U, A30U, G31C
DNA 1: CAATCTGAATTCCGGTCTCCC
DNA 2: TGGTGGCTACGACGGGATT
B24: UGAUAGC (DNA:RNA)
RNA: B4 RNA with A25U, U26G, U27A, C28U, A31C
DNA 1: CAATCTGAATTCCGGTCTCCC
DNA 2: TGGTGGCTACGACGGGATT
B25: UAUAGUG (DNA:RNA)
RNA: B1 RNA with A27U, G28A, A30U
DNA 1: CAATCTGAATTCCGGTCTCCC
DNA 2: TGGTGGCTACGACGGGATT
B26: AGUGAUA (DNA:RNA)
RNA: B4 RNA with U26G, C28G, G30U
DNA 1: CAATCTGAATTCCGGTCTCCC
DNA 2: TGGTGGCTACGACGGGATT
B27: UAGGGUG (DNA:RNA)
RNA: B1 RNA with A27G, A30U
DNA 1: CAATCTGAATTCCGGTCTCCC
DNA 2: TGGTGGCTACGACGGGATT
B28: UCCACGA (DNA:RNA)
RNA: B4 RNA with A25U, U26C, U27C, C28A, A29C
DNA 1: CAATCTGAATTCCGGTCTCCC
DNA 2: TGGTGGCTACGACGGGATT
B29: CGAGCCU (DNA:RNA)
RNA: B1 RNA with U25C, A26G, G29C, A30C, G31U
DNA 1: CAATCTGAATTCCGGTCTCCC
DNA 2: TGGTGGCTACGACGGGATT
B30: UGAUGGA (DNA:RNA)
RNA: B1 RNA with A26G, G28U, A30G, G31A
DNA 1: CAATCTGAATTCCGGTCTCCC
DNA 2: TGGTGGCTACGACGGGATT
B31: CGGAUGA (DNA:RNA)
RNA: B4 RNA with A25C, U26G, U27G, C28A, A29U
DNA 1: CAATCTGAATTCCGGTCTCCC
DNA 2: TGGTGGCTACGACGGGATT
B32: UGGAUGA (DNA:RNA)
RNA: B4 RNA with A25U, U26G, U27G, C28A, A29U
DNA 1: CAATCTGAATTCCGGTCTCCC
DNA 2: TGGTGGCTACGACGGGATT
B33: GGGUGGA (DNA:RNA)
RNA: B4 RNA with A25G, U26G, U27G, C28U, A29G
DNA 1: CAATCTGAATTCCGGTCTCCC
DNA 2: TGGTGGCTACGACGGGATT
B34: AAAUCUG (DNA:RNA)
RNA: B1 RNA with U25A, G28U, G29C, A30U
DNA 1: CAATCTGAATTCCGGTCTCCC
DNA 2: TGGTGGCTACGACGGGATT
B35: UCACACA (DNA:RNA)
RNA: B4 RNA with A25U, U26C, U27A, G30C
DNA 1: CAATCTGAATTCCGGTCTCCC
DNA 2: TGGTGGCTACGACGGGATT

Target: T1, RBFOX1 RRM RbFoxmut (Fox-RRM*)
Assay: EMSA; HiTS-Eq, 1 nM pool, 10 min; buffer printed only for the single-RNA assays: 10 mM Tris pH 7.5, 150 mM NaCl, 3.4 mM EDTA, 0.001% NP-40, 30 C
Conditions: tags: His6 N-terminal (pET28a); label: 5' 32P
Summary of the method: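 A pool of RNA with 7 randomized nucleotides, 5′-radiolabelled and with DNA-annealed flanks, was equilibrated at 1 nM for 10 min in 50 µL with purified RbFox RRM, wild type or mutant, across increasing protein concentrations. Free RNA was separated by 8% native PAGE, excised, reverse-transcribed, barcoded by PCR and sequenced. Relative association constants were obtained from read-count changes of each RNA species versus the control reaction and normalised to the cognate motif.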

Binder | binding signal
B1 | 0.11 KA relative to UGCAUGU
B2 | 0.0759 KA relative to UGCAUGU
B3 | 0.0554 KA relative to UGCAUGU
B4 | 0.0812 KA relative to UGCAUGU
B5 | 0.0668 KA relative to UGCAUGU
B6 | 0.097 KA relative to UGCAUGU
B7 | 0.0641 KA relative to UGCAUGU
B8 | 0.161 KA relative to UGCAUGU
B9 | 1.66 KA relative to UGCAUGU
B10 | 0.274 KA relative to UGCAUGU
B11 | 0.526 KA relative to UGCAUGU
B12 | 0.18 KA relative to UGCAUGU
B13 | 0.094 KA relative to UGCAUGU
B14 | 0.458 KA relative to UGCAUGU
B15 | 0.0856 KA relative to UGCAUGU
B16 | 0.0709 KA relative to UGCAUGU
B17 | 0.357 KA relative to UGCAUGU
B18 | 0.259 KA relative to UGCAUGU

Binder | binding signal
B19 | 0.139 KA relative to UGCAUGU
B20 | 0.0999 KA relative to UGCAUGU
B21 | 0.073 KA relative to UGCAUGU
B22 | 0.0974 KA relative to UGCAUGU
B23 | 0.0493 KA relative to UGCAUGU
B24 | 0.0858 KA relative to UGCAUGU
B25 | 0.137 KA relative to UGCAUGU
B26 | 0.133 KA relative to UGCAUGU
B27 | 0.149 KA relative to UGCAUGU
B28 | 0.0743 KA relative to UGCAUGU
B29 | 0.103 KA relative to UGCAUGU
B30 | 0.0611 KA relative to UGCAUGU
B31 | 0.235 KA relative to UGCAUGU
B32 | 0.401 KA relative to UGCAUGU
B33 | 0.0811 KA relative to UGCAUGU
B34 | 0.0533 KA relative to UGCAUGU
B35 | 0.0876 KA relative to UGCAUGU
